For part of these data: Results with a measured potency or affinity are listed apart.
Experiments:
Staphylococcus aureus = test: Antibacterial activity against Staphylococcus aureus MRSA ATCC 43300 (CO-ADD:GP_020); MIC in CAMBH media using NBS plates, by Resazurin F(560/590); assay type: functional; conditions: Concentration 20 uM, ASSAY_TEST Inhibition of Bacterial Growth, detection method Resazurin, Fluorescence (ex560/em590), MEDIA CAMHB, plate type 384well, CORNING #3640, time 18 hr
Acinetobacter baumannii = test: Antibacterial activity against Acinetobacter baumannii ATCC 19606 (CO-ADD:GN_034); MIC in CAMBH media using NBS plates, by Resazurin F(560/590); assay type: functional; conditions: Concentration 20 uM, ASSAY_TEST Inhibition of Bacterial Growth, detection method Resazurin, Fluorescence (ex560/em590), MEDIA CAMHB, plate type 384well, CORNING #3640, time 18 hr
Escherichia coli = test: Antibacterial activity against Escherichia coli ATCC 25922 (CO-ADD:GN_001); MIC in CAMBH media using NBS plates, by Resazurin F(560/590); assay type: functional; conditions: Concentration 20 uM, ASSAY_TEST Inhibition of Bacterial Growth, detection method Resazurin, Fluorescence (ex560/em590), MEDIA CAMHB, plate type 384well, CORNING #3640, time 18 hr
Klebsiella pneumoniae = conditions: Concentration 20 uM; ASSAY_TEST Inhibition of Bacterial Growth; detection method Absorption (OD600); MEDIA CAMHB; plate type 384well; NBS; CORNING #3640; time 18 hr
Candida albicans = conditions: 20 µM
Cryptococcus neoformans = conditions: Concentration 20 uM; ASSAY_TEST Inhibition of Fungal Growth; detection method Resazurin; Absorption (OD600-OD570); plate type 384well; NBS; CORNING #3640

SMILES	Inhibition (Staphylococcus aureus)	Inhibition (Acinetobacter baumannii)	Inhibition (Escherichia coli)	Inhibition (Klebsiella pneumoniae)	Inhibition (Candida albicans)	Inhibition (Cryptococcus neoformans)
O=[N+]([O-])c1nc[nH]c1/C=C\c1ccccc1	6.19%	-12.82%	5.35%	8.67%	3.47%	10.56%
Cn1ncc2c(Nc3ccc(Br)cc3)nc(Nc3ccc(Br)cc3)nc21	3.19%	-7.92%	12.54%	2.31%	-0.11%	-3.38%
O=C(Nc1cccc2ccccc12)c1ccccc1	1.57%	-13.68%	5.05%	-4.37%	0.1%	-4.91%
CN1CCC(n2[nH]c(-c3ccccc3)c(Cc3ccccc3)c2=O)CC1 [BENZPIPERYLON]	11.83%	-21.66%	9.93%	7.59%	-2.02%	-11.9%
CN(C)c1ccc2c(c1)Sc1cc(N(C)C)ccc1N2C(=O)c1ccccc1	-9.71%	0.08%	1.67%	25.07%	11%	-3.81%
CC(C)(C(N)=O)c1ccccc1	17.59%	-10.23%	13.36%	17.26%	-1.04%	-2.3%
Nc1ccc(C(=O)Nc2ccc(NC(=O)c3ccco3)c(O)c2)cc1	1%	0.24%	0.6%	17.4%	3.85%	-8.99%
CC1=NC(C)(C)CC2CCC(O)C12 (stereo not drawn)	15.01%	-5.87%	9.74%	11.22%	1.52%	-2.24%
O=C(Cn1ccc(=O)[nH]c1=O)Nc1nccs1	4.05%	-8.5%	10.86%	12.12%	0.84%	-10.28%
O=NC1=C(c2cccc([N+](=O)[O-])c2)Nc2ccccc2S1	0.76%	0.77%	-6.48%	32.11%	13.1%	-8.32%
COc1cc(/C=C2\CCOC2=O)cc(OC)c1OC	4.75%	13.86%	8.29%	12.15%	2.88%	-2.47%
Oc1ccccc1-c1nc2c3ccccc3c3ccccc3c2[nH]1	17.7%	0.13%	3.46%	14.09%	6.21%	-5.55%
C(=N\N=c1/nnn(Cc2ccccc2)[nH]1)/c1ccccc1	11.96%	-3.55%	3.73%	9.14%	6.47%	-8.48%

— ChEMBL document CHEMBL4296182, “CO-ADD screening of NIH NCI Diversity Set V”
